# Measurements taken from PubChem BioAssay AID651551 (Sanford-Burnham Center for Chemical Genomics, 2012).
# Target: PEG-3 (UniProt Q6IN02)
# Experiment: GAPDH versus PEG-3 reporter suppression – cell-based, luminescence, counter-screen for PEG-3 promoter inhibitor project, SAR follow-up (AID 651551)
# Conditions: HeLa PEG-Prom / GAPDH luciferase reporter, 6 or 24 h, run 1, 24 h; at 99 µM (top of the series)
row,SMILES,inhibition % (higher = more inhibition) [%]
1,CCn1cc(C(=O)NCc2ccco2)c(=O)c2cc(S(=O)(=O)N3CCCC3)ccc21,47.5
2,COc1ccc(Cl)cc1Nc1nc(-c2sc(NC(=O)c3ccccc3)nc2C)cs1,44.2
3,Cc1nc(NC(=O)c2ccccc2)sc1-c1csc(Nc2ccccc2Cl)n1,-64.6
4,Cc1cc(NC(=O)c2ccccc2)n(-c2nc3ccccc3n2C)n1,10.1
5,O=C(Nc1nccs1)c1nn(-c2ccccc2)c(=O)c2ccccc12,41.8
6,COc1ccc(-n2nc(C(=O)NCC(=O)Nc3cc(OC)c(OC)c(OC)c3)c3ccccc3c2=O)cc1OC,47.5
7,COc1ccccc1Nc1nc(-c2sc(NC(=O)c3ccco3)nc2C)cs1,18.8
8,COc1ccc(-n2nc(C(=O)NCC(=O)Nc3cccc(OC)c3)c3ccccc3c2=O)cc1,24.5
9,Cc1cc(NC(=O)c2ccccc2C)n(-c2nc3ccccc3[nH]2)n1,47.5
10,Cc1cc(NC(=O)c2ccccc2C(F)(F)F)n(-c2nc3ccccc3[nH]2)n1,93.5
11,O=C(Nc1nc2ccccc2s1)c1nn(-c2ccccc2)c(=O)c2ccccc12,-7.12
12,COCCCNC(=O)c1ccc(Cn2c(=O)c3ccccc3n(Cc3ccccc3C#N)c2=O)cc1,54.2
13,Cc1cc(NC(=O)c2ccccc2)n(-c2nc3ccccc3[nH]2)n1,-6.81
14,CCCn1nc(C(=O)Nc2nc(-c3ccccn3)cs2)c2ccccc2c1=O,39.1
15,Cc1nc(NC(=O)c2ccccc2)sc1-c1csc(Nc2cccc(Cl)c2C)n1,-27.2
16,CCn1nc(C(=O)Nc2nc(-c3ccccn3)cs2)c2ccccc2c1=O,49.2
17,COc1ccc(-n2nc(C(=O)NCC(=O)Nc3ccc(OC)c(OC)c3)c3ccccc3c2=O)cc1,53.3
18,CCCn1nc(C(=O)Nc2nc(-c3ccncc3)cs2)c2ccccc2c1=O,31.6
19,CCCn1nc(C(=O)Nc2nc3ccccc3s2)c2ccccc2c1=O,33.1
20,O=C(Nc1nc(-c2ccccc2)cs1)c1nn(-c2ccccc2)c(=O)c2ccccc12,13
21,Cc1nc(NC(=O)c2ccccc2)sc1-c1csc(Nc2ccccc2)n1,73.4
22,Cc1cc(NC(=O)c2cccc(C)c2C)n(-c2nc3ccccc3[nH]2)n1,79.1
23,Cc1ccc(Cl)cc1Nc1nc(-c2sc(NC(=O)c3ccco3)nc2C)cs1,24.5
